Measurements taken from ChEMBL document CHEMBL1157539, “Thousands of chemical starting points for antimalarial lead identification” (Nature, 2010).

Tests used:
Format in all cases: functional
Plasmodium falciparum [1] = test: GSK_TCMDC: Inhibition of Plasmodium falciparum 3D7 in whole red blood cells, using parasite LDH activity as an index of growth. Test compounds present at 2uM
Plasmodium falciparum [2] = test: GSK_TCMDC: Inhibition of Plasmodium falciparum Dd2 in whole red blood cells, using parasite LDH activity as an index of growth. Test compounds present at 2uM
HepG2 = test: GSK_TCMDC: Percent inhibition of human HepG2 cell line. Test compounds present at 10uM.

Structure (SMILES) | Inhibition (Plasmodium falciparum [1]) [%] | Inhibition (Plasmodium falciparum [2]) [%] | Inhibition (HepG2) [%]
Cc1csc(NC(=O)c2cn(-c3ccccc3)nc2-c2cccs2)n1 | 95 | 12 | 0
Clc1ccc(Nc2nc3nonc3nc2Nc2ccc(Cl)c(Cl)c2)cc1 | 99 | 92 | 75
COc1cccc(-c2ccc(C(=O)NC3CCN(Cc4ccc(N(C)C)cc4)CC3)s2)c1.O=C(O)C(F)(F)F | 81 | 20 | 8
COc1ccc(Cl)c(CC2c3cc(O)c(Cl)cc3CCN2C)c1.Cl (configuration not stated) | 98 | 72 | 9
O=C(Cc1ccsc1)NCC(c1ccccc1Cl)c1c[nH]c2ccccc12 (configuration not stated) | 86 | 71 | 0
COc1ccc2ncc(F)c(CCN3CCC(CNCc4cccc5c4OCO5)CC3)c2n1.Cl | 93 | 37 | 39
CCc1c(C)c(C#N)c2nc3ccccc3n2c1NCc1ccco1 | 99 | 90 | 0
COCCNCC(O)Cn1c2ccc(Cl)cc2c2cc(Cl)ccc21 (configuration not stated) | 95 | 74 | 15
CC(C)CC(C)NC(=O)C1Cc2c([nH]c3cc(Cl)ccc23)C2(CCN(CCc3ccccc3)CC2)N1 (configuration not stated) | 95 | 65 | 15
Cc1cccc2nc(-c3ccc(-c4cccc(NC(=O)Cc5c[nH]cn5)c4)cc3)[nH]c12 | 98 | 21 | 13
O=C(O)C(F)(F)F.c1ccc(CCNCc2cccc(-c3ccccc3CNCc3ccc4c(c3)OCO4)c2)nc1 | 90 | 80 | 41
Cc1cc2ccccc2n1CC(=O)N1CC(C(=O)N2CCCCC2)Oc2ccccc21 (configuration not stated) | 99 | 77 | 0
COc1ccc2nccc([C@@H](O)CN3CCC(NC(=O)C(=O)c4c[nH]c5c(C)cccc45)CC3)c2c1 | 100 | 94 | 17
CC(=O)N1N=C(c2[nH]c3ccc(Br)cc3c2C)OC1c1ccccc1 (configuration not stated) | 86 | 68 | 8
Cc1ccc(O)cc1Nc1ccnc2cc(-c3ccncc3)ccc12.Cl | 100 | 84 | 16
Cc1cc(N[C@@H](Cc2ccccc2)C(=O)NCCOc2ccccc2)nc(NCCOc2ccccc2)n1.O=C(O)C(F)(F)F | 98 | 24 | 0
Cc1cc(OCCCN2CCC(NS(=O)(=O)c3cccc(Br)c3)C2)c2ccccc2n1 (configuration not stated) | 86 | 40 | 13
c1csc(-c2nc(NCC3CCCO3)ncc2-c2ccsc2)n1 (configuration not stated) | 89 | 83 | 0
CCOc1cc(C(=O)N[C@@H](Cc2ccccc2)[C@H](O)CNC(C)(C)c2cccc(OC)c2)cc(N2CCCS2(=O)=O)c1 | 99 | 99 | 0
CCc1ccc(CN2CCC(CNC(=O)c3cc(-c4ccccc4F)cs3)C2)cc1.O=C(O)C(F)(F)F (configuration not stated) | 100 | 3 | 29
OC(CNCc1cccc(Oc2ccc(Cl)cc2)c1)c1cccc(C(F)(F)F)c1 (configuration not stated) | 94 | 78 | 0
CC(C)(C)c1ccc2[nH]c(-c3ccc(/C=C/C(=O)NC4CCN(Cc5ccccc5)CC4)cc3)nc2c1 | 100 | 96 | 45
COc1cc2nc(N3CCC(NC(=O)c4cccc(N(C)C)c4)CC3)nc(N)c2cc1OC.O=C(O)/C=C\C(=O)O | 98 | 0 | 6
Cl.ON=C1c2cc(OCCN3CCCCC3)c(Cl)cc2-c2cc(Cl)c(OCCN3CCCCC3)cc21 | 97 | 98 | 99
COc1c(C2CCN(CCCCNC(=O)c3ccc(-c4ccc(NC(=O)C(F)(F)F)cc4)cc3)CC2)ccc2c1CCCC2 | 86 | 33 | 95
Br.CC1(C)NC(N)=NC(=N)N1OCCCSc1ccccc1 | 93 | 94 | 69
COc1ccc2nccc(CCN3CC(O)C(CNCc4ccc5c(n4)NC(=O)CS5)C3)c2n1.Cl (configuration not stated) | 86 | 26 | 4
COc1cc2ccccc2c(CNCCCCCCNCc2c(OC)c(OC)cc3ccccc23)c1OC.CS(=O)(=O)O | 95 | 89 | 100
CCOC(=O)c1cccc(NC(=N)Nc2nc(C)cc(NCCc3ccccc3)n2)c1 | 100 | 72 | 21
